Source: PubChem BioAssay
Only some compounds are listed: those with a hit (about 4.8% of all), similar ones and a draw of the others.
DAX1 inh-1 = blocks DAX1 repression of SF-1 activated StAR promoter; HEK293T StAR-luciferase reporter, SF-1/DAX-1 repression relief; inhibition, % at 6.8 µM; hit rate 1.1% among 370,000; AID 652010;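 active = inhibition above the mean over all tested compounds plus 3 SD, cut at about 3.6% in these data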;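 note: 0% = DAX-1 cells with DMSO and 100% = cells lacking DAX-1 with DMSO; higher inhibition means more luminescence from relief of DAX-1 repression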
ssDAF12 agonist = S. stercoralis DAF-12 activation, primary screen; HEK293 ssDAF-12/GRIP1 lit1-tk-luc reporter, luminescence; % of 3 µM dafachronic acid response; activation, % at 6.8 µM; hit rate 1% among 370,000;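 active = activation above the mean over all tested compounds plus 3 SD, cut at about 0.9% in these data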;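 note: 0% = DMSO-only wells and 100% = 3 µM delta7-dafachronic acid wells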
SMARCA2 act = increases SMARCA2 function in MMTV reporter cells; MG213 cells, MMTV-luciferase reporter, dexamethasone, overnight; activation, % at 9.1 µM; hit rate 1% among 370,000; AID 652017; in the data active = activation above about 7.8%;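 note: 0% = vehicle wells and 100% = reference activator wells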
hcDAF-12 act = activators of H. contortus DAF-12 nuclear receptor. HEK293 hcDAF-12 lit1-tk-luc reporter, luminescence; 0% DMSO, 100% Δ7-dafachronic acid. activation, % at 6.8 µM. hit rate 1.4% among 370,000. AID 652067;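 active = activation above the mean of all tested compounds plus 3 SD, cut at about 5.5% in these data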;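 note: 100% = response to 3 µM Δ7-dafachronic acid high control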
DAX1 inh-2 = inhibits human nuclear receptor DAX1 | inhibition, % at 6.75 µM | HEK293 Gal4-DAX1 luciferase reporter, luminescence | hit rate 0.99% among 340,000 | P51843;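 active = inhibition above the mean over all tested compounds plus 3 SD, cut at about 4.2% in these data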;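 note: 0% = DAX1-transfected cells with DMSO and 100% = empty-vector control cells with DMSO; inhibition shows as a rise in luminescence from relieved DAX1 repression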
Target sequence (P51843 207-470 limits assumed): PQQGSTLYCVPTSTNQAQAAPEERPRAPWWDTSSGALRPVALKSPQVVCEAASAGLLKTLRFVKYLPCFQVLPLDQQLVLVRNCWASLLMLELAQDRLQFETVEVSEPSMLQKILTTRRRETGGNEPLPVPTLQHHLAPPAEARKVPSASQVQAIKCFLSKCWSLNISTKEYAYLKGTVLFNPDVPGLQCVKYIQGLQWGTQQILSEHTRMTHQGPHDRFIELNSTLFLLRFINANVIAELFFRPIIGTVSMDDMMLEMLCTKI
hgDAF12 agonist = hgDAF-12 agonism, primary luciferase screen; HEK293 GAL4-hgDAF12 UAS-luciferase reporter, agonist luminescence; normalized to butyrate control; activation, % at 6.8 µM; hit rate 1.8% among 370,000; AID 687014;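 active = activation above a cutoff set at the mean of all screened compounds plus 3 SD, cut at about 10% in these data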;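 note: 0% = DMSO wells and 100% = sodium butyrate wells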
Active calls of the source: *; · = no result given.

SMILES | DAX1 inh-1 | ssDAF12 agonist | SMARCA2 act | hcDAF-12 act | DAX1 inh-2 | hgDAF12 agonist
COc1ccc(S(=O)(=O)N2CCOCC2)cc1NC(=O)CSc1ccc(F)cc1 | -0.3 | -1.1 | 7.5 | -0.4 | 0.2 | -0.4
CNc1cncc(-c2cccc(OC)c2F)n1 | 4.2* | 0.6 | 2.3 | 3.0 | · | 9.4
Cc1nc2nc(-c3ccccc3)nn2c(C)c1C | 0.5 | 0.4 | 6.0 | 4.4 | 3.3 | 10.5*
CC(C)(C)c1ccc(C(=O)NCC(=O)O)cc1 | 0.9 | -0.9 | 0.9 | -1.4 | 4.8* | 0.3
CCOC(=O)Nc1ccc(S(=O)(=O)N2CCC(c3nc4ccccc4[nH]3)CC2)cc1 | -1.2 | -1.4 | -2.0 | -0.7 | 1.3 | -1.3
COc1ccc(OCc2cc(C(=O)N3CCCCCC3)no2)c(Cl)c1 | 4.1* | -0.1 | 1.5 | -1.0 | 0.5 | 8.5
CCC1CCCCN1C(=O)c1cc2c(=O)n3cccc(C)c3nc2s1 (stereo not given) | · | · | · | · | 1.6 | ·
Cc1cc2oc(C(=O)NCCc3ccc(S(N)(=O)=O)cc3)c(C)c2cc1C | -0.2 | -1.8 | -0.4 | -3.0 | 1.4 | 3.1
CCCc1cc(C(=O)Nc2nnc(C)s2)cs1 | 2.9 | -0.2 | 4.0 | 3.5 | 2.2 | 10.7*
CN(C)c1ccc(C(=O)OCC(=O)N2CCCC2)cc1 | 0.4 | 0.9* | 1.6 | -0.2 | 0.6 | 2.8
CCOC(=O)CSc1nc2cccnc2n1C | -0.4 | -0.6 | -2.5 | -1.0 | -0.5 | -0.6
CCN(C[C@H]1N[C@@](C)(C(=O)OC)[C@H]2C(=O)N(Cc3ccccc3)C(=O)[C@@H]12)C(=O)c1ccccc1 | 3.0 | -1.0 | 1.1 | -0.7 | -1.7 | -2.1
COc1ccccc1NC(=O)CSc1nnc(-c2ccccc2)o1 | 5.4* | -0.2 | 0.7 | 2.5 | 5.2* | 10.7*
CC(C)(C)c1ccc(Oc2ccc(NC(=O)c3ccccc3C(=O)O)cn2)cc1 | -1.1 | -3.7 | -9.6 | -7.1 | · | -12.0
O=C(N/N=C/c1ccc(-c2cccc([N+](=O)[O-])c2)o1)c1cccs1 | -0.7 | 1.8* | 6.0 | 5.7* | 0.2 | 5.5
CC(=O)c1c(C)nc(-c2ccccc2)nc1N | 0.3 | -0.6 | -0.4 | 0.8 | 0.9 | 8.1
COc1ccc(OCc2cc(C(=O)N3CCSCC3)no2)c(Cl)c1 | 3.9* | -0.4 | 3.4 | 2.5 | 0.7 | 10.4
COc1cccc(/C=N/n2c(C)nc3ccccc3c2=O)c1O | 0.7 | -1.2 | 2.5 | 0.5 | 5.5* | 0.7
Cc1ccc(SCCC(=O)N2CCC(C)CC2)cc1 | 1.4 | 0.0 | 1.9 | 2.1 | 5.7* | 8.5
CC(C)CN(CC(C)C)c1nnc(N)s1 | 0.2 | -0.7 | 2.6 | -2.2 | 5.9* | -2.1
C/C(=N\OC(=O)c1ccc(F)cc1)c1nccs1 | -0.2 | 1.1* | 3.6 | 1.6 | 1.4 | 1.8
O=C(COC(=O)/C=C/c1ccc(OC(F)F)cc1)Nc1cccc(S(=O)(=O)N2CCCC2)c1 | 0.7 | -0.7 | -1.6 | -1.6 | 1.8 | 1.0
COc1ccc(-c2cc(CNc3nc4cc(-c5ccccc5C)sc4c(=O)n3C)on2)cc1 | 4.3* | -0.4 | 3.3 | 1.4 | · | 7.9
CCCS(=O)(=O)NC(=O)C1(C)CCN(C(=O)COc2ccc(Cl)cc2Cl)C1 (stereo not given) | 0.4 | -1.2 | 0.4 | -0.2 | · | -0.6
COC(=O)[C@@]12CCCN1[C@H](c1ccc(-c3ccc(OC)cc3)c(OC)c1)[C@H]1C(=O)N(C)C(=O)[C@H]12 | -0.5 | -1.3 | 1.7 | -1.1 | 0.0 | 4.9
SMILES | DAX1 inh-1 | ssDAF12 agonist | SMARCA2 act | hcDAF-12 act | DAX1 inh-2 | hgDAF12 agonist
O=C(NCSc1ccncn1)c1ccccc1 | -0.2 | -1.5 | -2.6 | -1.3 | 4.9* | 1.8
N#Cc1c(-c2ccccc2)cc2nc3ccccc3n2c1N | -0.4 | -0.5 | 1.8 | -1.0 | 4.3* | -0.6
Cc1cc(C)c2cc(CNC3CCCC3)c(Cl)nc2c1 | 1.4 | -1.3 | -2.5 | 0.9 | 0.0 | 0.8
C(=Cc1cnnc2ccccc12)c1ccccc1 | 2.1 | 0.6 | 4.1 | 2.6 | 2.1 | 12.9*
Cc1cccc(-n2ncc3c(NCc4ccccc4)ncnc32)c1 | -2.5 | -0.1 | -0.7 | 0.2 | -0.6 | 11.7*
COc1ccc(N=C2C(=Nc3ccc(OC)cc3)N(c3ccc(OC)cc3)C(=S)N2c2ccccc2)cc1 | 1.8 | 0.5 | 3.7 | 4.1 | 2.4 | 9.1
Cc1cccc(C(=O)NCC(=O)NCCCSc2ccccc2)c1 | -0.8 | -0.8 | -0.8 | -2.8 | -1.1 | -3.1
Cc1cc2nc(-c3ccccc3O)[nH]c2cc1C | 4.1* | 0.7 | 4.6 | 5.8* | 2.2 | 11.7*
CCN(CC)CCN(C(=O)/C=C/c1cccs1)c1nc2ccc(Cl)cc2s1 | -0.2 | -0.2 | -0.1 | 0.2 | 0.6 | 0.1
CCOc1ccc(-n2nc3ccc(N)cc3n2)cc1 | 0.5 | -2.0 | -5.8 | -3.0 | -1.9 | -2.0
COCc1cc(=O)n2[nH]c(-c3cccs3)cc2n1 | -0.2 | -1.6 | -2.7 | 0.9 | 3.8 | 1.9
COc1n[nH]c(C(=O)Nc2cc(Cl)ccc2Cl)c1[N+](=O)[O-] | 0.3 | 0.5 | 1.8 | 1.0 | -0.7 | -1.8
COc1ccc(/C=C(\C#N)C(=O)OCC(=O)NC(C)c2ccccc2)cc1 (stereo not given) | -0.3 | -0.9 | 0.7 | -0.5 | -1.7 | -0.8
Cc1cc(C)c(-c2nc3ccccc3s2)[nH]1 | 0.6 | 0.3 | 1.0 | 6.3* | -0.9 | 1.5
O=C(Cc1ncc(C(F)(F)F)cc1Cl)NCCc1ccccn1 | -0.5 | -0.3 | 7.9* | -1.0 | 0.1 | -0.2
CCOC(=O)c1c(C)oc2cc(Cl)c(O)c(CN(C)C)c12 | 0.6 | -1.1 | 4.7 | -2.3 | -1.2 | 12.8*
CCOC(=O)C1(CCC(=O)OCc2ccccc2)CCCCC1=O (stereo not given) | -0.7 | -0.6 | -2.0 | 1.5 | 1.2 | 0.8
O=C(O)/C=C\C(=O)Nc1ccccc1C#Cc1ccccc1 | 1.0 | -1.2 | 6.4 | 1.1 | 2.4 | 10.5*
O=[N+]([O-])c1cccc(C=NNc2ccccc2)c1 | -0.9 | -1.2 | -2.2 | -0.4 | 3.1 | 3.3
Cc1cccnc1NC(=S)Nc1ncccc1C | 1.6 | 0.3 | 3.3 | 3.1 | 4.8* | 11.4*
C=CCN=C1NC(CCc2ccccc2)C(C(=O)OC)=C(C)N1Cc1ccccc1C(F)(F)F (stereo not given) | -1.8 | -1.1 | -1.0 | -1.0 | · | -1.6
COc1ccc(C(=O)O/N=C(\N)c2ccccn2)c(OC)c1 | 2.1 | -0.5 | 5.5 | 4.8 | -1.0 | 5.6
COc1ccc(C(=O)Oc2cc(N)n(S(=O)(=O)c3ccccc3)n2)cc1 | 0.0 | -1.2 | 0.7 | 0.0 | 1.9 | 1.3
CC1(C)CC(=O)c2sc(NC(=O)C(C)(C)C)nc2C1 | 0.8 | 1.5* | 3.2 | 1.6 | 0.5 | 6.5
Cc1ccc(N(C)S(=O)(=O)c2ccc(-c3cc(C)no3)s2)cc1 | -4.6 | -1.4 | 0.7 | 0.7 | -0.7 | -0.3
